Tests used:
Assay in all cases: log2 ratio of Biotin-Ahx-Ub-VS probe labelling (fragment/DMSO); higher = less target engagement (more negative = stronger competition), active = hit call of the paper (q ≤ 0.05, log2 ratio ≤ -1)
Settings in all cases: compound concentration: 200 uM; treatment time: 3 h
[1] = biological target: T1, ALG13 (UniProt Q9NP73)
T1 sequence (whole entry): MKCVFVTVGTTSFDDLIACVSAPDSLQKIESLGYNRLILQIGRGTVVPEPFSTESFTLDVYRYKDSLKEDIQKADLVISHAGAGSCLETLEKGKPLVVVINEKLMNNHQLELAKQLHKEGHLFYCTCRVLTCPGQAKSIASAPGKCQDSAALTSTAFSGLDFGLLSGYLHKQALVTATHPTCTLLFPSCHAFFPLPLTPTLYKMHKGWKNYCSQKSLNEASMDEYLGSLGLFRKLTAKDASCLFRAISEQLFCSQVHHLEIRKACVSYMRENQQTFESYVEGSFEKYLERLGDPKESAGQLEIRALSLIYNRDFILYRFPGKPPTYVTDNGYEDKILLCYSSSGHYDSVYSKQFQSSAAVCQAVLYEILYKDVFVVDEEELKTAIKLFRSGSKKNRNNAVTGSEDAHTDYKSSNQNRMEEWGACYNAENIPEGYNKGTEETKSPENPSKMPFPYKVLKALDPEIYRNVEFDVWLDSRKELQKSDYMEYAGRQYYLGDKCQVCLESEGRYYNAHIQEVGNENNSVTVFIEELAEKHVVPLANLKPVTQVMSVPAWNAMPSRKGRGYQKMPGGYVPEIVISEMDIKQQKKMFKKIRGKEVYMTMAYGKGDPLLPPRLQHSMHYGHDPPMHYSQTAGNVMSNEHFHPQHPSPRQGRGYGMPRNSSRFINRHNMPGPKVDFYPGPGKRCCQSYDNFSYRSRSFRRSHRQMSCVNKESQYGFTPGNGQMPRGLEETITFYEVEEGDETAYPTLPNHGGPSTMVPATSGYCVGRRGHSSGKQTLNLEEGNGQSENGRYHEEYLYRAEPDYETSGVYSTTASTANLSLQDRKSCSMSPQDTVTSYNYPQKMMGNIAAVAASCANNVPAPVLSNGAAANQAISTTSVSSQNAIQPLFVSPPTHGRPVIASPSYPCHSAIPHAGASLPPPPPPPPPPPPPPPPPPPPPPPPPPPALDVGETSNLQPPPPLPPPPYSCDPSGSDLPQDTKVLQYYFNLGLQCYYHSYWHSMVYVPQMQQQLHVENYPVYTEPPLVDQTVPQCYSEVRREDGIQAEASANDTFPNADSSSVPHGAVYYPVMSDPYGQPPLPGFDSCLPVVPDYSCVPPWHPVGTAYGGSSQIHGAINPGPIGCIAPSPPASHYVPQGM
Summary of the method: (§1)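 Labelling with Biotin-Ahx-Ub-VS (0.5 µM final, 1 h) followed a 3 h triplicate treatment of HEK293T lysate (495 µg per sample, Tris/CHAPS/IGEPAL buffer with protease inhibitors) with fragment at 200 µM or vehicle. Labelled DUBs were NeutrAvidin-enriched, digested with LysC and trypsin, and run by diaPASEF LC-MS/MS. The values, average log2 fragment/vehicle ratios by unpaired t-test, come from global-median-normalised Spectronaut label-free quantities. Proteins with ≥2 unique peptides were used.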

[2] = biological target: ATXN3 (UniProt P54252)
Summary of the method: as §1

[3] = biological target: T2, BAP1 (UniProt Q92560)
T2 sequence (whole entry): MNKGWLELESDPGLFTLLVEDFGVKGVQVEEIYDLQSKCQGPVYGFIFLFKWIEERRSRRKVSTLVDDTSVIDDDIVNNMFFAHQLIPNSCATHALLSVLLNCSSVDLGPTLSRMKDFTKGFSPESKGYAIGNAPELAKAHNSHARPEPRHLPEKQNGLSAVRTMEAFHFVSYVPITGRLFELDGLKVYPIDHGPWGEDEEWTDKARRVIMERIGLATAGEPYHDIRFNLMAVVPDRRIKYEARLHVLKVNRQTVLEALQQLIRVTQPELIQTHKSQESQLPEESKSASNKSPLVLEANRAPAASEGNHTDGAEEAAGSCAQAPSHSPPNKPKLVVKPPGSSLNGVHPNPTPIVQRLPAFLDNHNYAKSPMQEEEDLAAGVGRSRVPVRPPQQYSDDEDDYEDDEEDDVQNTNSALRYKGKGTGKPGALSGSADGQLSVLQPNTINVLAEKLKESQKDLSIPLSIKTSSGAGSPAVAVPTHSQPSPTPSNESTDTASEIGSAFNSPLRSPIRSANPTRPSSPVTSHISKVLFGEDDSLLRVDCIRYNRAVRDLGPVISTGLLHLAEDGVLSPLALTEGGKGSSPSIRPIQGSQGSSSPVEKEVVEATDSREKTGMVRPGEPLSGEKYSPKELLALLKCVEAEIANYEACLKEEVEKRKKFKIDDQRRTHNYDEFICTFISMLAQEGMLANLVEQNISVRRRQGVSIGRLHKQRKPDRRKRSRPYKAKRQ
Summary of the method: as §1

[4] = biological target: EIF3F (UniProt O00303)
Summary of the method: as §1

[5] = biological target: EIF3H (UniProt O15372)
Summary of the method: as §1

[6] = biological target: T3, FAM105A (UniProt Q9NUU6)
T3 sequence (whole entry): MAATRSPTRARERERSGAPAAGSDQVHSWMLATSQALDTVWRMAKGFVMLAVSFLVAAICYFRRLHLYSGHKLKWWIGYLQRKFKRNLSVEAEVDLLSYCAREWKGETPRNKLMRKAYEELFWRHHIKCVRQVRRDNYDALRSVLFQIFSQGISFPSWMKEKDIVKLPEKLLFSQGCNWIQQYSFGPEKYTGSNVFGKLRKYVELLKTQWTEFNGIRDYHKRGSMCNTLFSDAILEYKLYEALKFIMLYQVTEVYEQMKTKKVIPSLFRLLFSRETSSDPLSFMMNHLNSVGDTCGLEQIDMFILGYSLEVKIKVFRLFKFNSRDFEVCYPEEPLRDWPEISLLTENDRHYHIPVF
Summary of the method: as §1

[7] = biological target: OTUB1 (UniProt Q96FW1)
Summary of the method: as §1

[8] = biological target: T4, OTUD4 (UniProt Q01804)
T4 sequence (whole entry): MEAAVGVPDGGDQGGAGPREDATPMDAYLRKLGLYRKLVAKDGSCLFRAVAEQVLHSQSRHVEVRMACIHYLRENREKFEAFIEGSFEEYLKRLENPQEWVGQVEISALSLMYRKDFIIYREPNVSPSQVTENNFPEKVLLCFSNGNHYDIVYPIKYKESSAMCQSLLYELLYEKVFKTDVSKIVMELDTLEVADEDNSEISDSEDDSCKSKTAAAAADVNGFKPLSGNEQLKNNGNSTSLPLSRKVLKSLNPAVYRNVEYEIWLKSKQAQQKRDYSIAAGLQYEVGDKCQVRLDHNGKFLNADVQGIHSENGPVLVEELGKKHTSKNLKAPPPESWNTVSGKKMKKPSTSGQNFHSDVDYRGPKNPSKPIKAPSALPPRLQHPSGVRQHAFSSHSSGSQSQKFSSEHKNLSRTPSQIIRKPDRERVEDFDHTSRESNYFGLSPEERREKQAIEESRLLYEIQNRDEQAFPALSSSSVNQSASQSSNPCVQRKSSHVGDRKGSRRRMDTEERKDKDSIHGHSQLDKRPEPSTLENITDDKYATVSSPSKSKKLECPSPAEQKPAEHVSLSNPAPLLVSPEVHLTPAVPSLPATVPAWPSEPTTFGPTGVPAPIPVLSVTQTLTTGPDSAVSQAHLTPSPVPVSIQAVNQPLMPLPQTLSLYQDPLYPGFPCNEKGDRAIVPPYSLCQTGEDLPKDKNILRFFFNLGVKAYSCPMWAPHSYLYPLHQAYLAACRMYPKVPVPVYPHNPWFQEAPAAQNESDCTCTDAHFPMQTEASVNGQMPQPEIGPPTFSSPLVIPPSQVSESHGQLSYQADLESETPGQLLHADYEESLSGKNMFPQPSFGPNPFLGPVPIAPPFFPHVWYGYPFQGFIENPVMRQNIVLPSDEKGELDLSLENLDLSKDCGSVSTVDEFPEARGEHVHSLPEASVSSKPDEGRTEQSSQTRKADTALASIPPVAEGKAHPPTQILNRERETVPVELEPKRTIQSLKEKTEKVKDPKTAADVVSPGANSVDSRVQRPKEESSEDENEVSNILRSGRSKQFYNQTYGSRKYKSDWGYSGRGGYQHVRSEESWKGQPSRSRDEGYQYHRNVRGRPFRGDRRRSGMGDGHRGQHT
Summary of the method: as §1

[9] = biological target: T5, OTUD5 (UniProt Q96G74)
T5 sequence (whole entry): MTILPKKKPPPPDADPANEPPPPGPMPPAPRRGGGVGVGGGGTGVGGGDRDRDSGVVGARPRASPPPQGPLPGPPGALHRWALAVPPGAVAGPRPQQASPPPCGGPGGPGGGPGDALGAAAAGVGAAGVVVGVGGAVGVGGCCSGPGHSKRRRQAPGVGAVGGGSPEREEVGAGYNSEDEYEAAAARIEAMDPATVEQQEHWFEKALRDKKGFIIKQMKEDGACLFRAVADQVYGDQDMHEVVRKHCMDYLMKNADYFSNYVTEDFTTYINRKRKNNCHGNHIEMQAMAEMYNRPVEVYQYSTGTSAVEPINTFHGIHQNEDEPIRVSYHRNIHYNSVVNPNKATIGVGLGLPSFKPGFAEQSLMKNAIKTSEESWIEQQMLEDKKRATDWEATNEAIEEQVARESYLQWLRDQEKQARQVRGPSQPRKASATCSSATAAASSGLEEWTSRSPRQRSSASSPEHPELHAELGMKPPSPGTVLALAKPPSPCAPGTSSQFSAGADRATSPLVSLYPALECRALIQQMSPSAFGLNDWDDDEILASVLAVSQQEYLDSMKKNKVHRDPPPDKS
Summary of the method: as §1

Measured: log2 ratio of Biotin-Ahx-Ub-VS probe labelling

Chain of EIF3H (O15372 whole entry): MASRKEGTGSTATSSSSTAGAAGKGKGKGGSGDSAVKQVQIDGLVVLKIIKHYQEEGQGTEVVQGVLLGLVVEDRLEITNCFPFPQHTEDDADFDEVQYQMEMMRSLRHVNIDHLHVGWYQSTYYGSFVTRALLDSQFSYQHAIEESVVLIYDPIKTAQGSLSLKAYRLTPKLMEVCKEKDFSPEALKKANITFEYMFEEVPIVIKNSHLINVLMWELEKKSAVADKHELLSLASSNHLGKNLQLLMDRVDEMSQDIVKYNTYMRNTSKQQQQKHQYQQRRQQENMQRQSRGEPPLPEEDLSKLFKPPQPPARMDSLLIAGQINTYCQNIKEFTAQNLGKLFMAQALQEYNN
Chain of EIF3F (O00303 whole entry): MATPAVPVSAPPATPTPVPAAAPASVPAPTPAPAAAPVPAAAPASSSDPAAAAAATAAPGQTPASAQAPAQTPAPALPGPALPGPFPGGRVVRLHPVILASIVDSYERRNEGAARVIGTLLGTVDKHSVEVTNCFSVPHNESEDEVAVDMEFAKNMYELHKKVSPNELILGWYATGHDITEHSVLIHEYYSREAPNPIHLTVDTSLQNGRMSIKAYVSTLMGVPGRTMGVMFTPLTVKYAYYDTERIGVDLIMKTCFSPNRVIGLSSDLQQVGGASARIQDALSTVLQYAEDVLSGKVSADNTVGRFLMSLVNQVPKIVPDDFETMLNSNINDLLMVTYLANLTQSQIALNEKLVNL
Chain of ATXN3 (P54252 whole entry): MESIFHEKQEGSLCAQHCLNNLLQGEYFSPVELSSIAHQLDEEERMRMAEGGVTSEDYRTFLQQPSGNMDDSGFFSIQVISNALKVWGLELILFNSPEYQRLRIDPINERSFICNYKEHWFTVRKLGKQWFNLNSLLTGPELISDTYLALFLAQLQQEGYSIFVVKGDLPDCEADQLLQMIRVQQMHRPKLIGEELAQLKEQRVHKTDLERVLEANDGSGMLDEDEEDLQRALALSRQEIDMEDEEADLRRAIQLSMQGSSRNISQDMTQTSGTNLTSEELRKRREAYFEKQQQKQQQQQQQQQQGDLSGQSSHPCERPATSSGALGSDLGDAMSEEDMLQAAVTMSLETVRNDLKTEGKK
Chain of OTUB1 (Q96FW1 whole entry): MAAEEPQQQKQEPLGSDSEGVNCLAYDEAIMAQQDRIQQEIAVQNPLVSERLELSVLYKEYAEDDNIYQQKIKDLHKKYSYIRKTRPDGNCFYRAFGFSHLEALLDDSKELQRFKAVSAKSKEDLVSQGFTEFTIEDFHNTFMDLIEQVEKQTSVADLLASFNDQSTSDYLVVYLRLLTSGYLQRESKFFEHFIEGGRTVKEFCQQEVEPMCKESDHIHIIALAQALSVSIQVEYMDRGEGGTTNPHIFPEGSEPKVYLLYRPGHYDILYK

CCN(C(=O)CCl)C1CCCCC1
inactive: [1] 0.0472 | [2] -0.0119 | [3] 0.174 | [4] -0.141 | [5] 0.022 | [6] -0.207 | [7] 0.0443 | [8] -0.12 | [9] -0.00145

Source: the supplement of paper PMC11732987, “Enantioselective OTUD7B fragment discovery through chemoproteomics screening and high-throughput optimisation” (Communications Chemistry, 2025)
